According to PubChem BioAssay AID2284348 (EPA ToxCast):
Records with an inconclusive call do not appear. The source made the active and inactive calls. Rule for the calls: active = hit-call score of the fitted dose curve at least 0.9, where 1 is the maximum; inconclusive = response in the unintended direction; inactive = score below 0.9.

System: Japanese medaka Peroxisome Proliferator-activated Receptor alpha (PPARa), gene 100304458
Assay: ATG_jmPPARa_EcoTox2: Attagene TRANS-FACTORIAL EcoTox-2 HepG2 Assay for Japanese medaka Peroxisome Proliferator-activated Receptor alpha (PPARa)
Procedure: ATG_EcoTox2 is a cell-based, multiplexed assay created by modifying the existing Attagene TRANS-FACTORIAL system to include a panel of nuclear receptors from some or all the following species: human (Homo sapiens), african clawed frog (Xenopus laevis), rainbow trout (Oncorhynchus mykiss), japanese medaka (Oryzias latipes), and zebrafish (Danio rerio). The ECOTOX2-FACTORIAL format uses HepG2, a human liver cell line, with measurements taken at 24 hours after chemical dosing in a 24-well plate. ATG_jmPPARa_EcoTox2 is one of 29 assay components calculated in the ATG_EcoTox2 assay. It is designed to make measurements of mRNA induction, a form of inducible reporter, as detected with fluorescence intensity signals by Reverse transcription polymerase chain reaction (RT-PCR) and Capillary electrophoresis technology.The assay endpoint ATG_jmPPARa_EcoTox2 was analyzed in the positive analysis fitting direction relative to DMSO as the negative control and baseline of activity. Using a type of inducible reporter, measures of mRNA for gain-of-signal activity can be used to understand the reporter gene at the transcription factor-level as they relate to the gene PPARa. Furthermore, this assay endpoint can be referred to as a […], because this assay has produced multiple assay endpoints where this one serves a reporter gene function. To generalize the intended target to other relatable targets, this assay endpoint is annotated to the nuclear receptor intended target family, where the subfamily is non-steroidal.
Human liver HepG2 cells are transiently transfected with multiple reporter transcription units (MRTUs) in 6-well plates using FuGene 6 reagent (Roche; 3 ml FuGene/1 mg DNA). The MRTU constructs are regulated by a cis-regulating element (promoter). Each RTU expresses a GAL4-UAS that regulates the transcription of a nearby target reporter gene sequence. A major difference between the CIS and TRANS system is that in CIS activities of endogenous TFs are measured, whereas the TRANS assay evaluates changes in activities of exogenous, chimeric NR-Gal4 proteins. […] At the end of 24 hour incubation, total RNA was isolated using TriZol reagent (Invitrogen). The isolated RNA is then reverse-transcribed using oligo(dT) primer and Mo-MLV reverse transcriptase (Invitrogen) with DNAse I (Ambion) treatment for 30 min. The one-tenth of the produced cDNA was amplified by PCR using Taq DNA polymerase (Invitrogen) and two reporter sequence-specific primers. The PCR products were fluorescently labeled by primer extension with 6-arboxyfluorescein (6-FAM) 5'-labeled reporter sequence-specific primer (2 min at 95 C, 20 s at 68 C and 10 min at 72 C) and these products were digested with 5U of HpaI (New England Biolabs) for 2h at 37 C. The fragments were purified using Qiaquick PCR columns (Qiagen), analyzed on an ABI 3130xL genetic analyzer (Applied Biosystems) with peak positions identified by using a set of X-rhodamine (ROX)-labeled MapMarker1000 molecular weight standards (BioVentures). The raw capillary electrophoresis data was processed using Attagraph software (Attagene).

Structure (SMILES)	AC50	outcome
CC(C)(Oc1ccc(C2CC2(Cl)Cl)cc1)C(=O)O (stereo unspecified)	58.5 µM (active)	
CC(C)(Oc1ccc(Cl)cc1)C(=O)O		inactive
Cc1ccc(C)c(OCCCC(C)(C)C(=O)O)c1		inactive
CC(C)(Oc1ccc(CCNC(=O)c2ccc(Cl)cc2)cc1)C(=O)O	45.9 µM (active)	
C[C@@H]1C[C@H]2[C@@H]3CCC4=CC(=O)C=C[C@]4(C)[C@@]3(F)[C@@H](O)C[C@]2(C)[C@@]1(O)C(=O)COP(=O)(O)O		inactive
C=C(c1ccc(C(=O)O)cc1)c1cc2c(cc1C)C(C)(C)CCC2(C)C		inactive
Cc1nc(-c2ccc(C(F)(F)F)cc2)sc1C(=O)NCc1ccc(OC(C)(C)C(=O)O)cc1	0.0807 µM (active)	
C[C@]12C=CC(=O)C=C1CC[C@@H]1[C@@H]2C(=O)C[C@@]2(C)[C@H]1CC[C@]2(O)C(=O)CO		inactive
CN(CCOc1ccc(CC2SC(=O)NC2=O)cc1)c1ccccn1 (stereo unspecified)		inactive
CC(C)OC(=O)C(C)(C)Oc1ccc(C(=O)c2ccc(Cl)cc2)cc1		inactive
Cc1cccc(Nc2cc(Cl)nc(SCC(=O)O)n2)c1C	63.8 µM (active)	
